An excerpt weighted towards active compounds, which were near 14% of everything screened.
HCV inhibitor: qHTS Assay for Inhibitors of Hepatitis C Virus (HCV); Huh7.5.1 HCVcc-Cre infection, luciferase reporter, 44 h; Potency, µM (highest dose often 41.8 µM), without a hit: at the highest dose activity change, negative = inhibition, hits mostly inhibitors; 3.4% of 340,000 active; AID 651820, 2012; also: potency is read from the fitted curve at half-maximal effect
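Whole-lifecycle infectious HCVcc-Cre system; cells 1,000/well, compound then virus (~0.5 moi) added 4 h after plating, 44 h culture. Luciferase read 15 sec following 15 min substrate incubation, room temp.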
MARV entry inh: qHTS for inhibitors of binding or entry into cells for Marburg Virus; Marburg virus pseudotyped entry inhibition, cell reporter; Potency, µM (doses to about 37.8 µM), for inactives: top-dose activity change, negative = inhibition, actives largely listed as inhibitors; 1.8% of 300,000 active; calls by dose curve; tested in HEK293 cells; also: potency is read from the fitted curve at half-maximal effect
Pf growth 96h: Primary qHTS for delayed death inhibitors of the malarial parasite plastid, 96 hour incubation. Potency, µM (titrated, usually from 28.7 µM), without a hit: top-dose activity change, negative = inhibition, most hits filed as inhibitors. 6.9% of 320,000 active. AID 504834, 2011. P. falciparum luciferase reporter growth, 96 h; also: potency is read from the fitted curve at half-maximal effect
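Two-generation exposure (96 h) targets delayed-death phenotype. Reporter parasites carrying integrated firefly luciferase, in red cells at 2% hematocrit and 0.05% parasitemia final, kept at 37 C, 5% CO2; luminescence loss indicates inhibition.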
Pf growth 48h: Primary qHTS for delayed death inhibitors of the malarial parasite plastid, 48 hour incubation; AID 504832, 2011; Potency, µM (titrated, usually from 28.7 µM), for inactives: top-dose activity change, negative = inhibition, most hits filed as inhibitors; 5.9% of 310,000 active; P. falciparum luciferase growth in erythrocytes, 48 h; also: potency is read from the fitted curve at half-maximal effect
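Compounds are pin-transferred into medium, infected erythrocytes (2% hematocrit, 0.1% parasitemia final) are added, and plates sit one parasite generation at 37 C in 5% CO2. Detection reagent is then added and luminescence measured.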
Lassa entry inh: qHTS for Inhibitors of binding or entry into cells for Lassa Virus | Lassa virus pseudotype entry inhibition, cell reporter | Potency, µM (series often up to 37.9 µM), inactives show at the highest dose activity change, negative = inhibition, usual class: inhibitors | 1.2% of 300,000 active | AID 540256, 2011; calls by dose curve; tested in HEK293 cells; also: potency is read from the fitted curve at half-maximal effect; nearly all actives have a fitted effect of over 50% in size
HCMV inh: qHTS Assay for inhibitors of the human cytomegalovirus (HCMV); 4.5% of 410,000 active; HFF cells, HCMV-luciferase reporter, 72 h; active compounds read low; AID 1259415, 2018; activity change, negative = inhibition, % at 57.5 µM; in the data active = activity change below about -60%; inconclusive = no clear call, values can overlap the other calls; inactive = above about -39%
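HFF cells seeded 16 h at 37C, treated with compounds, infected with luciferase-reporter HCMV at MOI 1 PFU/cell; luciferase read at 72 h post infection, normalized to buffer-only and Salinomycin controls.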
Starred values were filed as active, the others as inactive; ? = inconclusive; . = not tested or not shown; [ ] = dose if it differs, or a comment. Unless noted, calls follow the shape of the dose curve; as a rule, active = well fitted inhibition curve with a large enough effect; inconclusive = small, poorly fitted or top-dose-only effect, or another doubt; inactive = no such curve, though single readings can be large or run the other way. % is scaled to controls: 0 for no effect and ±100 for the full control effect.

SMILES | HCV inhibitor | MARV entry inh | Pf growth 96h | Pf growth 48h | Lassa entry inh | HCMV inh
O=C(c1ccc2c(c1)N(Cc1ccc(Cl)cc1)C(=O)c1ccccc1S2(=O)=O)N1CCN(Cc2ccccc2)CC1 | . | ? | . | . | ? | 8
CCOC(=O)N1CCN(c2c(NCc3cccs3)c(=O)c2=O)CC1 | ? | . | 12µM* | . | . | -8
CCN(CC)CCCNC(=O)c1ccc(N2CCCCC2)c(NS(=O)(=O)c2ccc(C)cc2)c1 | -11% | 15µM* | ? | ? | 11% | -34
CCCc1cc(=O)oc2cc(OCC(=O)NCCc3c[nH]c4ccccc34)ccc12 | 4.5µM* | . | -11% | -23% | . | ?
O=C(Nc1ccccc1)N(C1=NCCCCS1)c1ccccc1 | -16% | -7% | . | 36% | 14% | -104*
CCCCn1c(=O)n(CC(O)c2ccccc2)c(=O)c2c1ncn2C1CCCC1 (stereo not drawn) | -24% | 13% | ? | 2.9µM* | 9% | ?
Cc1cc(C(F)(F)F)c(C#N)c(SCC(=O)NC(C)(C)C)n1 | ? | 5% | ? | -14% | ? | -16
Cc1ccc(-n2c3nc(=O)[nH]c(=O)c-3cc3cc([N+](=O)[O-])ccc32)cc1C | 35µM* | ? | 0% | 7% | ? | -99*
CCOc1ccc(S(=O)(=O)Nc2cc3c(C(=O)OC)c(COC)oc3c3ccccc23)cc1 | . | ? | . | . | -26%[46.1 µM] | 19
O=C1C(Cl)=C(NCCCO)C(=O)c2ccccc21 | 13µM* | ? | . | ? | -18% | -29
Cc1ccc(C)n1-c1ccc(-c2nnco2)cc1 | . | 1% | 12µM* | -6% | . | .
CCOC(=O)C1=CCN(S(=O)(=O)c2ccc(F)cc2)C1c1cccc(Cl)c1 (stereo not drawn) | . | . | . | . | . | -24
CCCc1cc(=O)oc2cc(OCC(=O)Nc3cc(C)on3)ccc12 | 9% | -2% | ? | 67% | 9% | -6
CCNC(=O)NC1c2ccccc2CSc2ccccc21 (stereo not drawn) | 9% | ? | . | . | -22%[46.1 µM] | -12
Cc1ccccc1N1C(=O)c2cc(S(N)(=O)=O)c(Cl)cc2NC1C (stereo not drawn) | 5% | ? | 37% | -5% | 0% | 59
CC(C)Cn1c(N)c(C(=O)COC(=O)c2ccc3c(c2)OCCO3)c(=O)n(C)c1=O | 7.1µM* | ? | ? | ? | ? | ?
Cc1cccc(N2CCN(C(=O)CS(=O)(=O)c3cccc4nsnc34)CC2)c1C | . | . | . | . | ? | 23
CCC(C)NC(=O)c1sc2nc(C)c(C(=O)Nc3ccc(C)cc3C)c(-c3ccccc3Cl)c2c1N (stereo not drawn) | . | ? | . | . | 6%[46.1 µM] | -21
COc1ccc(OC)c(C2CC(=O)Nc3c2c(=O)[nH]c2nc4ccccc4n32)c1 (stereo not drawn) | . | 0%[46.1 µM] | . | . | 6%[46.1 µM] | 18
Cc1sc(NC(=O)c2ccco2)c(C(c2cccnc2)N2CCN(CCO)CC2)c1C (stereo not drawn) | -2% | . | ? | ? | . | -23
COc1cc(C#Cc2c(-c3cncn3C)n(C)c3ccc(-c4ccc(OC)c(OC)c4)cc23)cc(OC)c1 | ? | . | 5.2µM* | 1.3µM* | . | 58
COc1ccc(CN(C)CC(=O)Nc2cccc3ccccc23)cc1F | -18% | ? | 10% | 93% | 2%[46.1 µM] | 18
COc1cccc(-c2cc(C(=O)NCCc3ccc(C)cc3)[nH]n2)c1 | . | . | . | . | -23%[46.1 µM] | -4
Cc1cc(S(=O)(=O)Nc2cccc(-c3ccc(N4CCOCC4)nn3)c2)c(C)cc1Cl | . | . | . | . | ? | 0
COc1cc(C(=O)N/C(=C\c2cn(S(=O)(=O)N(C)C)c3ccccc23)C(=O)NCCCO)cc(OC)c1OC | -16% | . | 8.3µM* | ? | . | -9
SMILES | HCV inhibitor | MARV entry inh | Pf growth 96h | Pf growth 48h | Lassa entry inh | HCMV inh
C#CCOCCOCCOCCNc1nc(N2CCN(C(=O)[C@H]([C@@H](C)CC)n3cc([C@@H](N)CC(C)C)nn3)CC2)nc(N2CCN(C(=O)[C@H](Cc3ccc(O)cc3)n3cc([C@@H](N)C(C)CC)nn3)CC2)n1 (stereo partly drawn) | 0% | . | 5.2µM* | 5.2µM* | . | -8
COc1cc(/C=C(/C#N)C(=O)NCc2ccccc2)cc(OC)c1OC | -9% | . | ? | ? | . | 23
Cc1cc(Br)ccc1OCCCCNC(C)(C)C | 13µM* | ? | ? | ? | -23% | -28
O=C(CCN1C(=O)/C(=C/c2ccccc2F)SC1=S)NCCCn1ccnc1 | 1% | . | ? | ? | . | -35
Cc1nnc(NCc2ccccc2)c2ccccc12 | -17% | -41% | -11% | 1% | ? | -6
CC(C)Oc1ccc(Nc2cc3c(cn2)cc(-c2cccnc2)n3C)cc1 | . | . | . | . | . | -6
CC(=O)C12CCCCC1CC1[C@@H]3CC(C)C4=CC(=O)CC[C@]4(C)C3CC[C@@]12C (stereo partly drawn) | -19% | 14%[46.1 µM] | ? | ? | 28%[46.1 µM] | -80*
CC1CCCCN1C(=O)Cn1cc(C=O)c2ccccc21 (stereo not drawn) | -1% | 16% | 13µM* | -4% | 8% | -23
CCOC(=O)c1ccc(-n2c(-c3ccco3)nc3ccccc3c2=O)cc1 | 12% | 1% | ? | 18% | 10% | -22
CC(=O)N1c2ccccc2Oc2cc3ccccc3cc21 | 12% | ? | ? | 1.9µM* | ? | 16
CCOC(=O)C1(C(C)(C)CC)CC(CSc2nc3ccccc3[nH]2)OC1=O (stereo not drawn) | ? | ? | -22% | 8.3µM* | ? | -11
O=C(CCc1ccccc1)NC(NC(=S)Nc1ccc(Cl)cc1)C(Cl)(Cl)Cl (stereo not drawn) | -12% | 11µM* | ? | . | ? | -39
CCN(CC)CCNc1nc(SC)nc2sc3c(c12)CCN(C)C3 | ? | 7.1µM* | ? | ? | ? | -20
Cc1cc(C)n(-c2c(C)[nH]c3ccccc23)n1 | -21% | -10%[46.1 µM] | 9.3µM* | ? | 0% | ?
COc1ccc(NS(=O)(=O)c2cc(NC(=O)c3ccco3)ccc2N2CCCC2)cc1 | 10µM* | ? | ? | ? | ? | -12
N#CC1=C2SCN(Cc3ccco3)CN2C(=O)CC1c1ccccc1F (stereo not drawn) | 9% | -8% | . | -16% | -7% | .
Cc1cc(SCC(=O)NC2(C#N)CCCCC2)nc2c(C)cccc12 | -2%[8.37 µM] | 1% | 5% | -2% | 5% | 1
COC(=O)c1cc(Sc2c(Cl)cccc2Cl)ccn1 | 14% | 11µM* | -3% | 3% | -24% | -39
COc1ccc(Nc2nc(OC)nc(OC)n2)cc1 | 5% | . | ? | ? | . | -26
Cn1c(=O)[nH]c(=O)c2c1nc([N+](=O)[O-])n2Cc1ccccc1 | -84% | ? | 13µM* | 7.4µM* | ? | -97*
C=Cn1cc[n+](CC(=O)c2ccc(Br)s2)c1 | 9% | . | 3.3µM* | ? | . | 38
CCOc1ccc(NS(=O)(=O)c2ccc3[nH]cc(C(=O)N4CCCC4)c(=O)c3c2)cc1 | . | -7%[46.1 µM] | . | . | -20%[46.1 µM] | 5
Cc1ccc(C)c(N(CC(=O)Nc2ccccc2C(=O)NCc2ccco2)S(=O)(=O)c2ccccc2)c1 | ? | ? | 155% | 12µM* | -27% | -36

Compound activity deposited in PubChem BioAssay by National Center for Advancing Translational Sciences (NCATS).
